Screening data (PubChem BioAssay)
Tgondii IFNg – T. gondii growth inhibition with IFN-gamma, primary screen, cell-based; activity change, negative = inhibition, % (test concentration not listed); AID 1259416, 2018; hit rate 3.8% among 69,000; Toxoplasma gondii growth in IFN-gamma-treated host cells; hits give low values; in the data active means activity change below about -70%, passing the limit was not always enough;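 further: host cells are HeLa cells infected with Toxoplasma gondii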
* = called active by the depositor; ! = a repeat was not active. The sample as a whole holds a higher share of hits than the screen did.

SMILES	Tgondii IFNg
COc1ccc(-n2c(=O)c(C(=O)NCc3cccc(C)c3)c(O)c3cccnc32)cc1	56
CN(C)CC1(O)CCCN(C(=O)c2cnc3ccccn3c2=O)CC1 (stereo unspecified)	2
CC(c1nccs1)N(C)C(=O)CCC(=O)Nc1ccc(F)c(Cl)c1 (stereo unspecified)	-5
CCOc1ccccc1N(Cc1nc(-c2ccc(OC)cc2)oc1C)S(=O)(=O)c1ccccc1	-38
COc1cccc(-c2ccc3c(c2)O[C@H](CN(C)Cc2cccnc2)[C@@H](C)CN([C@H](C)CO)S3(=O)=O)c1	-97*
COc1ccc(S(=O)(=O)NC(C)Cc2c[nH]c3c(C)cccc23)cc1NC(C)=O (stereo unspecified)	8
COC(=O)c1scc(C)c1NN1C(=O)c2ccccc2C1=O	55
COc1cc(C(=O)O)ccc1NC(=O)[C@@H]1N[C@@H](CC(C)(C)C)[C@](C#N)(c2ccc(Cl)cc2F)[C@H]1c1cccc(Cl)c1F	-80*
CC1CCN(C(=O)c2cc3cccnc3n(Cc3ccccc3)c2=O)CC1	-4
COc1cc(N2CC[C@]3(CCC[C@@H](CNS(C)(=O)=O)O3)C2)ncn1	-17
Cn1nc(-c2ccc(-c3ccnc(SCc4ccccc4)n3)s2)cc1C(F)(F)F	-97*
CCOC(=O)C(=O)Nc1ccc(-c2nc(-c3cc(C)ccc3C)co2)cc1	8
C[C@@H]1CN([C@@H](C)CO)S(=O)(=O)c2ccc(C#CC3(O)CCCC3)cc2O[C@H]1CN(C)C(=O)Nc1cccc(F)c1	-92*
Cc1cc(NC(=O)Cn2c(=O)cc(-c3nc(C(C)C)no3)c3ccccc32)ccc1F	-16
Cc1ccccc1N(CC(=O)NCCc1ccccc1)C(=O)c1ccc(N2CCCC2)nc1	-16
CCc1nc(C)sc1CNC(=O)C1CC(=O)N(Cc2ccccn2)C1 (stereo unspecified)	-25
O=C(Nc1ccccc1F)N1CCCC1c1n[nH]c(Cc2ccc(F)cc2)n1 (stereo unspecified)	-43
CN(Cc1cn2c(n1)CN(Cc1ccco1)CC2)Cc1ccco1	6
Cc1n[nH]c(C)c1Cc1ccc(NC(=O)c2nn3cccnc3c2Cl)cc1	78
COc1ccccc1C1CNCCN1C(C)=O (stereo unspecified)	7
CCOc1ccc(-c2nc3c(s2)CN(S(=O)(=O)c2ccc(OCC)cc2)CC3)cc1	37
CCn1ncc(NC(=O)Cn2ncc3cc(-c4ccc(OC)nc4)ccc32)n1	57
Cc1nc(-n2cnnc2)ccc1-c1ccc(C(N)=O)cc1	-1
CCN(CC)C(=O)c1cc(C)nc2c1c(=O)n(Cc1nc(-c3ccccc3Cl)oc1C)c(=O)n2C	-22
COc1ccc(OC)c(NC(=O)c2nnn(Cc3nc(-c4cccc(Cl)c4)oc3C)c2C)c1	54
SMILES	Tgondii IFNg
Oc1ccc(CN2CCOc3c(O)cc(-c4cccc(Cl)c4)cc3C2)cc1	3
COc1nc(Nc2ccccc2)nc(OC)n1	-116*
COc1ccc2c(-c3ccc(Cl)cc3)c(C)oc2c1	370
CCCc1ccc(S(=O)(=O)N2CCc3nc(-c4cccc(OC)c4)sc3C2)cc1	2
CN1CC2(CCCN(C(=O)CCn3nnc4ccccc43)C2)OC1=O (stereo unspecified)	-3
CC(C)C(=O)N1CCCC(c2nc(-c3cccs3)cc(C(F)(F)F)n2)C1 (stereo unspecified)	-2
COc1cc2c(c(OC)c1OC)-c1c(cc3c(c1OC)OCO3)C[C@H](C)[C@@H](C)C2	-8
COc1ccc(Cl)cc1NC(=O)NCC(c1cccnc1)c1c[nH]c2ccccc12 (stereo unspecified)	74
O=C(O)c1cc(-c2cccc3c2CCNC3)nc2ccccc12	-41
CCOc1ccccc1-c1nc(CN(c2ccccc2OC)S(=O)(=O)c2ccc(C)cc2)c(C)o1	-38
COc1ccc(-c2nnc(-c3nc(Nc4cc(C)cc(C)c4)c4ccccc4n3)o2)cc1	-101*
Cc1cnc(C(=O)NC2CCC3(CCC(=O)N3C)CC2)cn1 (stereo unspecified)	-1
CN(C)CCN1Cc2ccccc2C2(CCN(c3ncccn3)CC2)C1	-1
CC(=O)N1CC(=O)N(c2ccccc2)CC12CCN(C(=O)N1CCCC1)C2 (stereo unspecified)	1
CN(C)CCNC(=O)Cn1ncc2c(N3CCN(c4ccccn4)CC3)ncnc21	-10
COc1ccc(-c2nc(Cc3noc(-c4ccccc4)n3)c(C)o2)cc1	-21
COc1ccc(Cc2nc3ccccc3n2CCCOc2ccccc2OC)cc1OC	-97*
O=S(=O)(NCc1ccccc1)N1CC2C[C@@H]3CC1C[C@H](C2)C3	-15
CCCNC(=O)N1CCc2nc(-c3ccc(C)cc3)sc2C1	6
CN1CCN(CCOc2cc(OC3CCOCC3)c3c(Nc4c(Cl)ccc5c4OCO5)ncnc3c2)CC1	16
COc1ccccc1CC(=O)Nc1ccc(-c2nc(Cn3nc(C)cc3C)c(C)o2)cc1	-80*
Cl/C(=C\n1cncn1)c1ccc(Cl)cc1Cl	-59
COc1cccc(NC(=O)Cn2ncc3c(N4CCCCCC4)ncnc32)c1	-42
CCCCCN=c1ccn(Cc2ccccc2)c2ccccc12	0
Cc1ccc(-c2nc(C(=O)NC(C)C)c3n2CCCCC3)cc1	-78*
SMILES	Tgondii IFNg
CCC(C)NCCOCCOc1ccc(Cl)c2ccccc12 (stereo unspecified)	-94*
Cc1ccc(C(=O)Nc2nccnc2C(=O)N2CCC(N3CCCCC3)CC2)cc1	-5
O=C(Cc1ccc(F)cc1)N1CCn2cc(Cn3cncn3)nc2C1	6
COC(=O)[C@@H]1C[C@H](NC(=O)c2cc(=O)[nH]c3ccc(C)cc23)CN1C	3
CC(C)(C)c1nc2ccccc2c2nnc(SCc3ccccn3)n12	-79*
Cc1ccc(NC(=O)Cn2c(=O)cc(-c3nc(C)no3)c3ccccc32)c(Cl)c1	-13
COc1cc2ncnc(Nc3ccc(O)c(Br)c3)c2cc1OC	-74*
Cc1cc(C)c(S(=O)(=O)NCCc2sc(-c3ccc(F)cc3)nc2C)c(C)c1	33
Cc1ccc(CNC(=O)Cn2ncc3c(N4CCN(c5ccccc5)CC4)ncnc32)cc1	-15
Cc1cnn(Cc2nc(-c3ccc(NC(=O)c4ccc(C#N)cc4)cc3)oc2C)c1	-52
CC(C)CC(=O)Nc1ccc(S(=O)(=O)N2CCC3(CC2)Nc2cc(F)ccc2-n2cccc23)cc1	-77*
COCCN1CCC2(CC1)CC(NCc1cnn(C)c1)c1ccccc1O2 (stereo unspecified)	-45
Cc1ccccc1OCC(=O)NCCc1sc(-c2ccc(F)cc2)nc1C	-41
Cc1cnc(C(=O)NC2CCN(C(=O)Cn3ccc4ccncc43)CC2)cn1	8
O=C(CCc1nc2ccccc2[nH]1)NCCc1ccc(C(F)(F)F)cc1	-5
